Compound activity deposited in PubChem BioAssay by National Center for Advancing Translational Sciences (NCATS).
ELG1 genotox – inducers of genotoxicity in HEK293T ELG1-luciferase cells. AID 504466. Potency, µM (highest dose often 46 µM), usual class: activators. actives 1.3% (n = 330,000). HEK293T ELG1-luciferase reporter, luminescence, 16 h; also: nearly all actives have a fitted effect of over 60% in size
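Screening used a luciferase reporter fused to human ELG1 in HEK293T cells. Luminescence was read on a CCD plate imager after 16 hr exposure and 30 min ONE-Glo incubation.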
FLuc modulator – inhibits or activates purified firefly luciferase, miR-21 counter-screen. P08659. purified FLuc, Km substrates, luminescence inhibition. Potency, µM (titrated, usually from 57.5 µM), hits mostly inhibitors. actives 6.9% (n = 360,000); also: nearly all actives have a fitted effect of over 55% in size
Target sequence (P08659 whole entry, looked up): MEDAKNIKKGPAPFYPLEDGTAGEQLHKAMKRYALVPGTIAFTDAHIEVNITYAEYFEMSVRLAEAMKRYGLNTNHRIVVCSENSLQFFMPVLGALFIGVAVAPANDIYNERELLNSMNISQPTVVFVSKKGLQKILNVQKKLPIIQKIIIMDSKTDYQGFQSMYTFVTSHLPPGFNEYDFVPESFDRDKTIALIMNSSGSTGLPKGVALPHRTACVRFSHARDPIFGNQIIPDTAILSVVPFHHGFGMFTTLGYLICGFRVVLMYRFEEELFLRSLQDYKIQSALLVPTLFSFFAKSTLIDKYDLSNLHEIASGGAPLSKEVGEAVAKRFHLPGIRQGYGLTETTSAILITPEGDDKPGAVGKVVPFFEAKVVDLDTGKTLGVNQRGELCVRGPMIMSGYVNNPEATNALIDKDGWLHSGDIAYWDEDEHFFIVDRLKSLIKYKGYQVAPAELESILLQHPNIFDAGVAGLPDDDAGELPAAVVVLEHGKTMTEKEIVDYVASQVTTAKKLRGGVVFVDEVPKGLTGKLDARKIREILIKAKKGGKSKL
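Biochemical qHTS of compounds, final roughly 60 µM downward over six points, against 10 nM purified firefly luciferase using Km concentrations of substrates (10 uM D-luciferin, 10 uM ATP) in Tris acetate pH 7.5 buffer; luminescence output.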
Rab9 promoter act – activators of Rab9 promoter; AID 485297; Huh7 Rab9 promoter-luciferase reporter, luminescence, 24 h; actives 2.8% (n = 320,000); Potency, µM (series often up to 9.22 µM), usual class: activators; also: nearly all actives have a fitted effect of over 60% in size
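Cells were plated at 1500 per well in reduced-serum medium with 10% FBS and left 2 h. Compound in DMSO was then added for 24 h at 37 °C. Reporter signal was read by luminescence after 10 min with luciferase detection reagent.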
SMN2 splice up – increases expression of the SMN2 splice variant | HEK293 SMN2-luciferase splicing reporter, luminescence, 30-36 h | Potency, µM (titrated, usually from 46.1 µM), actives largely listed as activators | actives 2.8% (n = 210,000) | AID 1458; also: nearly all actives have a fitted effect of over 55% in size
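qHTS luciferase splicing reporter: luminescence rises when SMN2 exon 7 is included in transfected HEK293 cells. Compound exposure lasted 30-36 h at 37C, with 4.5 mM final sodium butyrate as control, followed by a ONE-Glo read.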
NPC1 promoter act – NPC1 promoter activation; Potency, µM (titrated, usually from 9.22 µM), actives largely listed as activators; Huh7 NPC1 promoter luciferase reporter, 24 h; AID 485313; actives 2.4% (n = 320,000); also: nearly all actives have a fitted effect of over 60% in size
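Huh7 reporter cells (NPC1 promoter driving luciferase) are dosed with compound for 24 h at 37 °C, 5% CO2; luciferase detection reagent is then added and luminescence measured after 10 min at ambient temperature.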
Numbers stand for hits; - = inactive; ? = inconclusive; . = no result shown; [ ] = dose if it differs, or a comment. An excerpt weighted towards active compounds, which were near 7.5% of everything screened. Calls follow the shape of the dose curve; as a rule, active = well fitted curve in the direction sought with a large enough effect; inconclusive = small, poorly fitted or top-dose-only effect, or another doubt; inactive = no such curve, though single readings can be large; an effect the other way counts as inactive or inconclusive.

SMILES	ELG1 genotox	FLuc modulator	Rab9 promoter act	SMN2 splice up	NPC1 promoter act
COc1ccc(CNC(=O)C[C@H]2C[C@H](C(=O)N(C(C)C)C(C)C)[C@@]3(C)c4[nH]c5ccc(Cl)cc5c4CCN3C2=O)cc1OC	-	.	.	.	.
CCCCC(C(=O)O)C(C)CC(=O)Nc1nncs1 (stereo not given)	-	-	-	.	-
COC(=O)c1sccc1NC(=O)Nc1cccc(OC)c1	-	8.5µM	-	.	-
O=C(COC(=O)/C=C/c1cccc(F)c1)Nc1ncccn1	-	-	-	.	-
O=C(CN1CCCC1)N1CCCc2ccccc21	-	-	-	-	-
Cc1cc(N2C(=O)c3ccc(C(=O)Nc4ccc(O)cc4C(=O)O)cc3C2=O)no1	-	-	-	.	-
COC(=O)c1sccc1NC(=O)c1cccc(OC)c1	-	?	-	-	-
CC(=O)Nc1cccc(Oc2ccc3c(c2)C(=O)N(CCC(=O)O)C3=O)c1	-	-[2.3 µM]	-	-	-
Cc1ccc(S(=O)(=O)N(C)/N=C/c2ccc(C(=O)O)cc2)cc1	-	?	-	.	-
CC(=O)CSc1nnc(-c2ccc3c(c2)OCO3)o1	?	6.7µM	2.8µM	14µM	?
O=C(O)c1c2c(nc3ccccc13)/C(=C/c1ccc(O)cc1)CC2	-	0.54µM	?	-	?
Clc1ccc(-n2ncc3c(NCc4cccnc4)ncnc32)cc1Cl	?	1.1µM	1.1µM	.	0.5µM
C/C(=N/NS(=O)(=O)c1ccc(C)cc1)c1cccc(NC(=O)c2cccc(Cl)c2)c1	-	17µM	-	-	-
COc1cc(Cl)c(C)cc1Nc1ncccn1	-	-	-	.	-
Cc1[nH]n(-c2ccccc2)c(=O)c1C(c1cc(Cl)ccc1O)c1c(C)[nH]n(-c2ccccc2)c1=O	.	19µM	.	-	.
CCc1cccc(NC(=O)CCS(=O)(=O)c2cc3c4c(c2)CCN4C(=O)CC3)c1	.	-	.	.	.
CN(C)CC(NC(=O)c1cccc(S(=O)(=O)Nc2ccc3c(c2)OCO3)c1)c1ccccc1 (stereo not given)	-	-	-	.	-
CC(C)OC(=O)CSc1nc2cc3c(cc2cc1C#N)OCO3	?	-	?	?	4µM
COc1cccc2oc3ccc(C#Cc4ccccn4)cc3c(=O)c12	?	1.1µM	1.8µM	.	0.79µM
O=C1/C(=C/c2ccc([N+](=O)[O-])cc2)CCc2ccccc21	7.3µM	0.15µM	?	.	-
O=C(O)CN=C1CC(c2ccccc2)CC(=O)/C1=C(/O)CCCN1C(=O)c2ccccc2C1=O (stereo not given)	-	-	-	.	-
CCOC(=O)c1c(C)nc(-c2ccccc2)nc1N	18µM	-[2.3 µM]	?	.	-
COc1cccc2c1CCc1c-2nc2ccccc2c1C(=O)O	?	0.95µM	?	.	?
COc1ccc(-c2nc3ccccc3n2Cc2ccccc2)cc1	-	?	-	-	-
O=C(COC(=O)c1cccnc1Nc1cccc(C(F)(F)F)c1)NCCN1C(=O)CSC1=O	-	-	-	-	-
SMILES	ELG1 genotox	FLuc modulator	Rab9 promoter act	SMN2 splice up	NPC1 promoter act
CN(C)c1ccc(/C=N/NC(=O)C(O)(c2ccccc2)c2ccccc2)o1	-	-	-	-	-
CCN(CC(=O)Nc1ccc2c(c1)OCCO2)C(=O)/C=C/c1cccc(Br)c1	?	15µM	-	.	-
COc1ccccc1OCCSc1nc2ccccc2n1CCO	-	17µM	-	.	-
CC(C)c1ccc(NC(=O)COC(=O)C2CCCCC2)cc1	-	1.2µM	-	.	-
O=C(CCS(=O)(=O)c1ccccc1)Nc1ccc2c(c1)OCO2	?	27µM	?	.	?
O=C(CN1C(=O)NC2(CCCc3ccccc32)C1=O)N1CCN(c2cccc(C(F)(F)F)c2)CC1 (stereo not given)	-	-	-	.	-
O=C(NCCc1ccc(F)cc1)C(=O)NCC(c1ccco1)S(=O)(=O)c1ccccc1 (stereo not given)	.	-	.	.	.
COc1cccc(-c2nnc(SCC(=O)N3CCc4ccccc43)o2)c1	.	-	.	-	.
CC(C)N1CCc2c(sc(NC(=O)c3ccc4ccccc4c3)c2C(N)=O)C1	-	6µM	-	.	-
COc1ccc(S(=O)(=O)N2CCC(O)(c3ccc(Cl)cc3)CC2)cc1OC	-	-	-	.	-
C=C1c2cccc(O)c2C(=O)C2C(=O)[C@]3(O)C(=O)C(C(N)=O)C(=O)[C@@H](N(C)C)[C@@H]3[C@@H](O)[C@H]12 (stereo not given in full)	-	.	.	.	.
Cc1onc(-c2ccccc2Cl)c1C(=O)Nc1nnc(C(C)C)s1	-	-	-	-	-
C=C(C)C(=O)Nc1cccc(C2=NOC3(C2)C[C@@H](C(N)=O)N(C(=O)C(=C)C)C3)c1 (stereo not given in full)	-	-	-	.	-
c1ccc(CCSc2nccn2-c2ccccc2)cc1	?	3.4µM	3.2µM	20µM	2.8µM
O=C(NC1CCCCCC1)c1c(O)c2ccccc2[nH]c1=O	?	2.7µM	?	-	1µM
COc1ccccc1NCC(=O)N/N=C/C=C/c1ccccc1	-	26.9µM	-	-	-
O=C(Nc1cccnc1)c1ccc(Cl)c(Cl)c1	-	?	-	.	-
COc1ccc2c(c1)[C@@H]1[C@H](CO2)[C@H](c2ccccc2)[C@]2(C)C(=O)NCC(=O)N12	-	-	-	.	-
COc1cccc(C(=O)N(C)CC(=O)Nc2ccc(F)c(F)c2F)c1	-	-	-	.	-
CC(=O)NCC12CC3CC(C1)CC(C(=O)O)(C3)C2	-	-	-	-	-
CCN(CC(=O)NCc1ccncc1)S(=O)(=O)c1cc(Cl)ccc1Cl	-	-	-	.	-
Cc1cc(N)c2cc(NC(=O)/C=C/c3ccccc3Cl)ccc2n1	-	13µM	-	.	-
CC(=O)c1cccc(NC(=O)Cc2cccs2)c1	-	?	-	-	-
O=c1cc(-c2ccc3c(c2)OCCO3)oc2ccc(Cl)cc12	2.9µM	0.38µM	0.45µM	2.5µM	0.63µM
Cc1ccc(C)c(S(=O)(=O)NC(C)CCc2ccccc2)c1 (stereo not given)	-	-	-	.	-
SMILES	ELG1 genotox	FLuc modulator	Rab9 promoter act	SMN2 splice up	NPC1 promoter act
O=C(N/N=C/c1c[nH]c2ccccc12)c1ccc(O)c(O)c1	-	2.39µM	-	.	-
O=C(N/N=C/c1ccoc1)c1ccccc1Br	-	-	-	.	-
Cc1cc(C(=O)N/N=C/c2c(C)n(C)c3ccccc23)n[nH]1	-	?	-	-	-
COc1cc(/C=C/C(=O)c2ccc3c(c2)OCCO3)cc(Br)c1OCC(=O)N(C)C	-	12µM	-	.	-
CCCc1nnc(NC(=O)CCC(=O)NCc2ccccc2Cl)s1	-	-	-	.	-
Cc1ccc(OCc2cc(C(=O)N3CCN(C)C[C@@H]3c3ccccc3)no2)cc1C	?	21µM	2.5µM	.	2.8µM
COC(=O)N/N=C/c1cc(N=Nc2ccccc2)ccc1O	-	?	-	.	-
CS(=O)(=O)N1CCC(C(=O)NCC2CCCO2)CC1 (stereo not given)	-	-	-	-	-
N/C(=N\OC(=O)c1ccc(Br)o1)c1ccccn1	?	2.69µM	2.24µM	12.6µM	0.562µM
N#Cc1ccccc1Cn1c(=O)n(CCCC(=O)NCc2ccccc2Cl)c(=O)c2ccccc21	.	-	.	-	.
